# Data published in PubChem BioAssay.
# Activity calls are given as the source filed them.
# Assays:
# [1] = test system: PRMT1 (protein arginine N-methyltransferase 1); experiment: PRMT1 binders on small-molecule microarrays, primary screen, biochemical, small-molecule microarray, 635 nm fluorescence (AID 1088); details: small-molecule microarray binding, higher = more signal;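 also: binding of Prmt1 protein to compounds spotted on small-molecule microarray slides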
# [2] = yeast growth modulation, basal conditions, primary screen, YJM789 clinical isolate, OD600, 24 h (AID 1089);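 also: growth of clinical yeast isolate S. cerevisiae YJM 789 seeded 1000 cells per well; test concentration not given here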; details: S. cerevisiae YJM789 growth, higher = more signal, called active from +8 up or from −8 down
# [3] = fission yeast growth modulation, primary screen, strain 972, OD600, 24 h, no modulator (AID 1090);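 also: basal condition with compound alone and no growth modifier present; test concentration not given here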; details: S. pombe 972 growth, higher = more signal, called active from +8 up or from −8 down
# [4] = S. cerevisiae growth modulation with rapamycin, primary screen, strain BY4716, OD600, 96 h (AID 1091); details: higher = more signal, called active from +8 up or from −8 down; also: test concentration not given here
# [5] = target: Torsin-1A-interacting protein 2 (Homo sapiens) (UniProt Q8NFQ8); experiment: LULL1 binders on small-molecule microarray, primary screen, cell lysate, human LULL1 lysate, 635/667 nm fluorescence (AID 1092); details: hLULL1 lysate binding, 635 nm fluorescence, higher = more signal;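 also: probe is lysate of COS7 cells overexpressing human LULL1; score merges per-feature 667 nm fluorescence with signal-to-noise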
# Sequence of Torsin-1A-interacting protein 2 (Homo sapiens) (Q8NFQ8 whole entry, looked up): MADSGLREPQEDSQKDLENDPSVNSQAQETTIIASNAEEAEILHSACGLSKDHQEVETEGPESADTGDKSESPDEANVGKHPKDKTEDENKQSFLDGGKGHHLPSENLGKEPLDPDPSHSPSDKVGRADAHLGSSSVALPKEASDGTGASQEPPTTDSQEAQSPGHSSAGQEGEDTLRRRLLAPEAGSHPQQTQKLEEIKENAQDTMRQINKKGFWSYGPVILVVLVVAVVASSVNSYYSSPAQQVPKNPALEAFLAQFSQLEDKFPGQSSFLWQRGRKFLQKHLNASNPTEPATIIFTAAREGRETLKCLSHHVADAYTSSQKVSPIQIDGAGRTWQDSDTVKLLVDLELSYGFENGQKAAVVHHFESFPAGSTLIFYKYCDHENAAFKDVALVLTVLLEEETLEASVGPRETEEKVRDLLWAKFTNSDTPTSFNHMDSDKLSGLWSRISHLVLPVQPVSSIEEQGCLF
# [6] = E. coli growth modulation, two-sided OD650, primary screen, E. coli filamentation project, strain DRC41, 24 h (AID 1093); details: OD650, 24 h, higher = more signal, called active from +8 up or from −8 down;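 also: MC1000 strain lacking acrAB efflux and sulA so SOS filamentation is blocked; test concentration not given here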
# [7] = small-molecule microarray binders of probe aLefty2, primary screen, biochemical, biotinylated probe, 635/667 nm fluorescence (AID 1094); details: higher = more signal;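 also: score merges spot fluorescence near 667 nm with spot signal-to-noise ratio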
# [8] = test system: Noggin (protein binding on small-molecule microarray); experiment: Noggin binders on small-molecule microarray, primary screen, biochemical, 635/667 nm fluorescence (AID 1095); details: 635 nm fluorescence, higher = more signal;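 also: score merges 667 nm feature fluorescence with signal to noise over triplicate slides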
# [9] = target: Neurogenic locus notch homolog protein 3 (Homo sapiens) (UniProt Q9UM47); experiment: NOTCH3 binders on small-molecule microarray, primary screen, biochemical, 635/667 nm fluorescence (AID 1096); details: NOTCH3 binding, 635 nm fluorescence, higher = more signal
# Sequence of Neurogenic locus notch homolog protein 3 (Homo sapiens) (Q9UM47 whole entry, looked up): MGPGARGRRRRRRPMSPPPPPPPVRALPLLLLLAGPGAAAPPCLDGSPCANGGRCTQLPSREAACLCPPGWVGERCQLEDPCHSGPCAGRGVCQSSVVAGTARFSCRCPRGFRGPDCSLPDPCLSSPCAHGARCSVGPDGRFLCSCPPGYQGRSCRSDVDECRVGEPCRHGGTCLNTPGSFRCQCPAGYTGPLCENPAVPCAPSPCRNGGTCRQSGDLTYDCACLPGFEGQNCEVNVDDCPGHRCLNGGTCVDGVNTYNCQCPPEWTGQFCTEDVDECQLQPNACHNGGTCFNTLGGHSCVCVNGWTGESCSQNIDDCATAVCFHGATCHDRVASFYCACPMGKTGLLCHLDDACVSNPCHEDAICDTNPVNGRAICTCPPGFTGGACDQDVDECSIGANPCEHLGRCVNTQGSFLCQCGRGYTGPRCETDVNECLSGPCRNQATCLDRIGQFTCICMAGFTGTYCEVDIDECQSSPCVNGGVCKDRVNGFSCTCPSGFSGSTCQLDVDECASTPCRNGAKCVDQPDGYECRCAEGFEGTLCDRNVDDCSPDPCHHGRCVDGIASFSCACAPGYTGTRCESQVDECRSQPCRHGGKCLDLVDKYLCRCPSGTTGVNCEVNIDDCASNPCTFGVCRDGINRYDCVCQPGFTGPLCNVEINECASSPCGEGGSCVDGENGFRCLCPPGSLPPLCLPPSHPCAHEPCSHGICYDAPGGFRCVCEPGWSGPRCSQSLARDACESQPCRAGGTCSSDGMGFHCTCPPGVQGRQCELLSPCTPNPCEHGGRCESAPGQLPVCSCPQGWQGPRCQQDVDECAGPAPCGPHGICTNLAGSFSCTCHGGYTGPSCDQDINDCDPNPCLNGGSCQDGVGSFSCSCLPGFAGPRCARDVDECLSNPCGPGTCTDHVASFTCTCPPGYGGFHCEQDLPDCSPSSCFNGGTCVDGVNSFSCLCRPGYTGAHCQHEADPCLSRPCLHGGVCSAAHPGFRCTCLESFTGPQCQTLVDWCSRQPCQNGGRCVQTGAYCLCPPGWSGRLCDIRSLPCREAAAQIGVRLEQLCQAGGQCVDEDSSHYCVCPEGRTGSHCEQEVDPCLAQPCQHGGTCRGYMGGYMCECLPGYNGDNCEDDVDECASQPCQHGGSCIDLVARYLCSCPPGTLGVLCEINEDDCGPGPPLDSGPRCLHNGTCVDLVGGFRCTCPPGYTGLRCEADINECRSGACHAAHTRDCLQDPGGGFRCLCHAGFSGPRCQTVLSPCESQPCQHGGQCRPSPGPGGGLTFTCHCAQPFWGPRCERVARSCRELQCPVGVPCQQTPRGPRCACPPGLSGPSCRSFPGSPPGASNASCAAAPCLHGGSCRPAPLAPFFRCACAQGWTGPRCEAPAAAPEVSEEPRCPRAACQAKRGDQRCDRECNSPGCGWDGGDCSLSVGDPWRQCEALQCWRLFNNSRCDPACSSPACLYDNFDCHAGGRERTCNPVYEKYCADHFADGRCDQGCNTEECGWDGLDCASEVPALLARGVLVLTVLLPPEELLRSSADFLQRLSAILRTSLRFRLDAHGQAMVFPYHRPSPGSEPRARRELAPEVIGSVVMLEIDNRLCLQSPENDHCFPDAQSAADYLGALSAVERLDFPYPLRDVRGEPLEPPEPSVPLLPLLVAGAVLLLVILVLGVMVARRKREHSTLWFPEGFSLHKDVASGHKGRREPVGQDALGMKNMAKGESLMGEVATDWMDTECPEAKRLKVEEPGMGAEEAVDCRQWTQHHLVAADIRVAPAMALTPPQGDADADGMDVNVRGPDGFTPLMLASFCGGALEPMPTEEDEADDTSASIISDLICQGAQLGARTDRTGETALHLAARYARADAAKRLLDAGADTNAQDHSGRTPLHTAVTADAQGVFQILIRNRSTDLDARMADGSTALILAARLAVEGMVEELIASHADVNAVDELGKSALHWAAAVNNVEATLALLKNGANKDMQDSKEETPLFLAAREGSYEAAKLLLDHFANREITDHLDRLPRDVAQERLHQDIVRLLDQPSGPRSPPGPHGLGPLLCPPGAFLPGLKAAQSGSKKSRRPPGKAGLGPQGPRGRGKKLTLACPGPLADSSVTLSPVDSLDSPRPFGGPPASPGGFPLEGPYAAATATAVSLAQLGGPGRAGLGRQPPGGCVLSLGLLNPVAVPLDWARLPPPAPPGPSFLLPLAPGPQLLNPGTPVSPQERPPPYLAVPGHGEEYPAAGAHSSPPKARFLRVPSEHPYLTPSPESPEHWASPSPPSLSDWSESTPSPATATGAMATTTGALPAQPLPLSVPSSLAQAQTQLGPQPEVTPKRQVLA
# [10] = small-molecule microarray binders of probe aEGFR, primary screen, biochemical, biotinylated probe, 635/667 nm fluorescence (AID 1097); details: higher = more signal;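 also: probe is a biotinylated anti-EGFR antibody binding compounds printed on slides; score combines fluorescence near 667 nm and signal to noise of each spot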
# [11] = test system: Plasmodium falciparum Sir2 (PF13_0152, Sir2A); experiment: pfSir2 binders on small-molecule microarrays, primary screen, biochemical, small-molecule microarray, 635 nm fluorescence (AID 1098); details: small-molecule microarray binding, fluorescence 635 nm; higher = more signal;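 also: score merges spot fluorescence intensity with its signal-to-noise ratio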
# [12] = small-molecule microarray binders of probe aDKK1, primary screen, biochemical, biotinylated probe, 635/667 nm fluorescence (AID 1099); details: higher = more signal;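 also: score merges 667nm spot fluorescence with signal to noise across triplicate slides; reference of the scale not given here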
# [13] = small-molecule microarray binders of probe aCHRDL2, primary screen, biochemical, biotinylated probe, 635/667 nm fluorescence (AID 1100); details: higher = more signal
# [14] = splicing luciferase reporter signal modulators, primary screen, spliceosome inhibition project, cell-based, HEK293, splice +/- reporter (AID 1101); details: luminescence, 24 h, higher = more signal, called active from +8 up or from −8 down;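 also: HEK293 cells carrying a splicing-competent luciferase reporter gene; test concentration not given here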
# [15] = target: Fibroblast growth factor 10 (Homo sapiens) (UniProt O15520); experiment: FGF10 binders on small-molecule microarrays, primary screen, biochemical, small-molecule microarray, 635 nm fluorescence (AID 1102); details: FGF10 binding, fluorescence 635 nm, higher = more signal
# Sequence of Fibroblast growth factor 10 (Homo sapiens) (O15520 whole entry, looked up): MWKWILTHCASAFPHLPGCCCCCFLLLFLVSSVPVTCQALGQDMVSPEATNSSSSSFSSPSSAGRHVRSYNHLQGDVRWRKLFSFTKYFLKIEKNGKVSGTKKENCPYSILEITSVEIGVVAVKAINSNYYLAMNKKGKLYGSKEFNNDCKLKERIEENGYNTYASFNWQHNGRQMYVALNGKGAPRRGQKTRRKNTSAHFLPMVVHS
# [16] = test system: glycogen synthase kinase-3 (GSK3A per assay name; protocol says GSK3B); experiment: GSK3 binders on small-molecule microarrays, primary screen, biochemical, small-molecule microarray, 635 nm fluorescence, GSK3A (AID 1103); details: small-molecule microarray binding, fluorescence 635 nm; higher = more signal; also: the record names both GSK3A and GSK3B
# [17] = target: Epidermal growth factor receptor (Homo sapiens) (UniProt P00533); experiment: EGFR binders on small-molecule microarrays, primary screen, biochemical, small-molecule microarray, 635 nm fluorescence (AID 1104); details: EGFR binding, higher = more signal;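 also: score merges 667 nm emission intensity with spot signal to noise over triplicate slides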
# Sequence of Epidermal growth factor receptor (Homo sapiens) (P00533 whole entry, looked up): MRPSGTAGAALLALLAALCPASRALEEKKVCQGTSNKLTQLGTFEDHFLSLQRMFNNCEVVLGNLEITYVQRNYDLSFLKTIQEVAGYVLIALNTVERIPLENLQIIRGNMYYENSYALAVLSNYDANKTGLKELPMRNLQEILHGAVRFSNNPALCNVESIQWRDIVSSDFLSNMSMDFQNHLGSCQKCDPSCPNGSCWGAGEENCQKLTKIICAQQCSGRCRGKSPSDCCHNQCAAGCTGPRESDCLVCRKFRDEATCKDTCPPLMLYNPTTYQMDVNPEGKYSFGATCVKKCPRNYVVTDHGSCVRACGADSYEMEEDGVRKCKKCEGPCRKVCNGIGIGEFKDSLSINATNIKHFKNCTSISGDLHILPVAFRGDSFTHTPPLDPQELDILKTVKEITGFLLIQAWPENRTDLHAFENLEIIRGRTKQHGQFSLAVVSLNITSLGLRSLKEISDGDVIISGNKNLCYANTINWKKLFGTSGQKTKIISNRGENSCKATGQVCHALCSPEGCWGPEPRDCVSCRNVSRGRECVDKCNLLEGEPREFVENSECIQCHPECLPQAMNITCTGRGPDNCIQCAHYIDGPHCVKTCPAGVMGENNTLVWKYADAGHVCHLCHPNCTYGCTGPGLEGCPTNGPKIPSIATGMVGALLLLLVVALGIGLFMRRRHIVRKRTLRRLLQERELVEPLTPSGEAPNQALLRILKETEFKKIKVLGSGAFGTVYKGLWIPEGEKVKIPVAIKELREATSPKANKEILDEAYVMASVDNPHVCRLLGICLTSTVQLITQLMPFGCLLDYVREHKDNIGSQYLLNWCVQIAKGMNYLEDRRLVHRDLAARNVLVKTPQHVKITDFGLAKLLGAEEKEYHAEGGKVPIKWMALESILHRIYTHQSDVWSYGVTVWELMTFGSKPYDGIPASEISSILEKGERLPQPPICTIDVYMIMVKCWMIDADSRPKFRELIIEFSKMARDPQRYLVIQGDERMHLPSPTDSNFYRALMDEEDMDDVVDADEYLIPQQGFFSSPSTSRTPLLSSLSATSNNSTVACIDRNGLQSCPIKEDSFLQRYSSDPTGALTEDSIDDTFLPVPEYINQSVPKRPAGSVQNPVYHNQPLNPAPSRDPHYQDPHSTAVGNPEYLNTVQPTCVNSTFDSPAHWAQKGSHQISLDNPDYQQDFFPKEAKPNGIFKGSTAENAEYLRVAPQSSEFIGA
# [18] = target: Follistatin-related protein 3 (Homo sapiens) (UniProt O95633); experiment: FSTL3 binders on small-molecule microarrays, primary screen, biochemical, small-molecule microarray, 635 nm fluorescence (AID 1105); details: FSTL3 binding, higher = more signal;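 also: score merges emission near 667 nm and signal to noise per printed spot across three slides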
# Sequence of Follistatin-related protein 3 (Homo sapiens) (O95633 whole entry, looked up): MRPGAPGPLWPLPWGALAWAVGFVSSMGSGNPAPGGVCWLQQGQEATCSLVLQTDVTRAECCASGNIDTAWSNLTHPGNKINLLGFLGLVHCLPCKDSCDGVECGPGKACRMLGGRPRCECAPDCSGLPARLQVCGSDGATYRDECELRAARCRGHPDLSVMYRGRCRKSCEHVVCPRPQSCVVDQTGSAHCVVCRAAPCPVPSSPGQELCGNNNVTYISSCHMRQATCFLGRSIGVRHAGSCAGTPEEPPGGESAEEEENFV
# [19] = target: Dickkopf-related protein 1 (Homo sapiens) (UniProt O94907); experiment: DKK1 binders on small-molecule microarrays, primary screen, biochemical, small-molecule microarray, 635 nm fluorescence scan (AID 1106); details: DKK1 binding, higher = more signal;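 also: score merges emission near 667 nm with signal to noise over three replicate slides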
# Sequence of Dickkopf-related protein 1 (Homo sapiens) (O94907 whole entry, looked up): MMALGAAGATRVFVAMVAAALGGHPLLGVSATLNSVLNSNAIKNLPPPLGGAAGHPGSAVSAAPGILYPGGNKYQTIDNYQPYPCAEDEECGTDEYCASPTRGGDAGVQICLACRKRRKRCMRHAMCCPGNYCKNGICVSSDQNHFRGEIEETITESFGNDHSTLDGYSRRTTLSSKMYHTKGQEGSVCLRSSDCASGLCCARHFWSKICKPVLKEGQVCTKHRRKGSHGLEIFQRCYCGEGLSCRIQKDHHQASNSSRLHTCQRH
# [20] = test system: Inhibin beta A chain (activin A); experiment: INHBA (activin A) binders on microarrays, primary screen, biochemical, small-molecule microarray, 635 nm fluorescence scan (AID 1107); details: small-molecule microarray binding, higher = more signal;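 also: mouse activin A protein probed at 4.33 µg/mL on printed slides; score merges bound-protein fluorescence near 667 nm with spot signal-to-noise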
Compound,composite z-score [1],z-score [2],z-score [3],z-score [4],composite z-score [5],z-score [6],composite z-score [7],composite z-score [8],composite z-score [9],composite z-score [10],composite z-score [11],composite z-score [12],composite z-score [13],z-score [14],composite z-score [15],composite z-score [16],composite z-score [17],composite z-score [18],composite z-score [19],composite z-score [20]
C=CCN1C(=O)[C@@]2(O[C@@H](CCO)[C@H]([Si](C)(C)c3ccc(OC)cc3)[C@H]2C)c2cc(NC(C)=O)ccc21,1.15,0.0173 (inactive),-1.67 (inactive),-0.741 (inactive),1.96,-0.203 (inactive),-0.0231,1.23,0.725,0.118,0.463,-0.155,-0.255,-1.17 (inactive),1.08,1.16,0.363,1.44,1.29,0.314
COCC1C2CC[C@H]3C(OCc4ccc(F)cc4C(F)(F)F)OC[C@]4(C)[C@H]3C2=C(CN4C(=O)OC(C)(C)C)[C@H](C)C1COC (stereo not given in full),0.61,-0.886 (inactive),1.04 (inactive),-0.2 (inactive),3.48,-1.02 (inactive),0.522,-0.761,0.96,0.0598,1.45,1.04,1.23,-0.625 (inactive),0.189,0.366,0.0761,0.45,0.202,0.939
[N-]=[N+]=Nc1ccccc1[C@@H]1OC(c2ccc(OCCCO)cc2)=N[C@]1(CCS(=O)(=O)c1ccccc1)C(=O)N1CCCCC1,1.56,0.436 (inactive),1.15 (inactive),2.83 (inactive),2.83,0.106 (inactive),0.799,0.237,1.05,0.292,1.39,1.63,1.41,-0.261 (inactive),1.05,0.85,0.098,0.811,-0.423,1.36
COc1cc2c(cc1O)C(c1ccc(CN3CCCC3)cc1)N(Cc1sc3ccccc3c1Cl)CC2 (stereo not given),1.13,-1.43 (inactive),-17.7 (active),-1.1 (inactive),1.93,0.504 (inactive),0.157,0.369,0.202,0.0475,1.41,0.0829,0.234,-0.478 (inactive),0.514,-0.111,0.521,0.988,1.12,1.35
CN(C)CCCC[C@@H]1NC(=O)[C@@H]2C[C@H](C(=O)NCCCCCN)[C@H](c3ccc(O)cc3)N2C1=O,0.255,0.212 (inactive),-0.977 (inactive),0.213 (inactive),2.6,0.0706 (inactive),-0.0862,-0.668,-0.0504,-0.075,0.016,0.442,0.916,-0.159 (inactive),-0.008,0.31,-0.912,-1.25,-0.722,-0.273
C=CCN1C(=O)[C@@]2(O[C@@H](CCO)[C@H]([Si](C)(C)c3ccc(OC)cc3)[C@H]2C)c2cc(N3C(=O)COc4ccccc43)ccc21,1.45,1.64 (inactive),0.842 (inactive),35.4 (active),1.81,0.375 (inactive),-0.275,0.17,0.4,-0.178,1.16,-0.447,-0.0458,-3.26 (inactive),0.993,0.324,-0.289,0.193,-0.609,-0.145
COc1ccccc1CN1C(=O)c2ccccc2[C@](Cc2ccccc2I)(C(=O)NCc2ccccc2)[C@@H]1c1ccc(CO)cc1,1.02,-0.295 (inactive),-0.127 (inactive),-0.694 (inactive),2.22,0.106 (inactive),0.0023,-0.373,-0.418,-0.0432,0.17,0.131,0.875,0.164 (inactive),0.184,-0.0893,-0.593,-0.457,-0.341,0.9
Cc1ccc(S[C@]2(C(=O)NCCCN(C)C)CC(=O)N(Cc3ccccc3)[C@@H]2c2ccc(CO)cc2)cc1,1.25,-0.933 (inactive),-1.18 (inactive),-1.03 (inactive),2.01,-0.0465 (inactive),0.555,-0.511,-0.631,-0.152,-1.43,0.938,1.15,-0.522 (inactive),-1.01,-0.726,-1.03,-1.26,-0.909,0.591
COCCOC(=O)N1C(=O)[C@@]2(c3cc(C#Cc4ccc(OC)cc4)ccc31)[C@H](c1ccc(O)cc1)N1[C@H](c3ccccc3)[C@H](c3ccccc3)OC(=O)[C@H]1[C@@H]2C(=O)N1CCN(c2ncccn2)CC1,1.52,1.56 (inactive),1.16 (inactive),2.83 (inactive),2.44,1.15 (inactive),0.047,0.52,0.258,0.0746,0.408,-0.544,0.245,0.477 (inactive),0.735,-0.0597,0.375,0.85,0.355,0.349
C=C(CCCC)/C(=C/C[C@@H](OC(=O)c1ccncc1)c1ccc(CO)o1)c1cc(C(=O)OC)ccc1OC,1.45,-0.169 (inactive),-1.75 (inactive),-0.331 (inactive),2.3,0.635 (inactive),-0.101,0.752,1.07,0.107,1.5,0.0296,-0.363,0.674 (inactive),0.833,1.31,0.669,1.03,0.744,0.775
